According to PubChem BioAssay (NCI):
Compounds without any hit were thinned out: in the full panel of roughly 83,000, 20% have a hit.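 Single-dose data. Exposure time 48 hours. Values below 10 considered active.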 Unmarked numbers belong to inactive results. Activity calls are given as the source filed them.

tested on: OVCAR-8 ovarian; assay: NCI-60 one-dose screen, 48 h (100 = growth as untreated, 0 = no growth, -100 = all killed); conditions: 10 µM unless noted

Structure (SMILES) | growth
C=C1C(=O)O[C@@H]2C[C@@H](C)[C@H](OC)CC(=O)[C@](C)(OC(C)=O)C[C@H](OC(=O)/C(C)=C\C)[C@@H]12 | 59%
O=C1[C@H]2Cc3c([nH]c4ccccc34)[C@@H](c3ccc(Cl)cc3)N2C(=O)CN1C1CCN(Cc2c(Cl)cccc2Cl)CC1 | 89.2%
COc1ccc(Cn2cc3c(c2-c2ccccc2)CCCc2cnoc2-3)cc1 | 78.8%
COc1ccc(-c2oc3cc(O)cc(O)c3c(=O)c2OC)cc1O | 26.8%
N/C(=N\OC(=O)CSc1nc2ccccc2s1)c1ccc2ccccc2c1 | 98.8%
CCOC(=O)C1=C(C)Nc2nc3ccccc3n2C1c1ccccc1 (stereo not drawn) | 96.6%
CS(=O)(=O)c1ccc(-c2nn(-c3ccccc3)cc2/C=N/NC(=O)c2ccncc2)cc1 | 101%
Cc1cc(O)c2c(c1)C(=O)C(c1c(C)cc3c(c1O)C(=O)C=CC3=O)=CC2=O | 82.5%
N#Cc1c(NC(=O)c2ccccc2C(F)(F)F)sc2c1CCC(=O)C2 | 16.3%
CCOC(=O)C1=C(C)N=C2Sc3ccccc3N2C1c1ccccc1 (stereo not drawn) | 96.6%
CN(C)c1ncc(/C=C2\SC(=S)N(Cc3ccccc3Cl)C2=O)s1 | 95.8%
CCN1C(=O)N(CC)C2SC(N/N=C/c3ccc(OC)cc3)=NC21 (stereo not drawn) | 26%
O=C1[C@@H]2Cc3c([nH]c4ccccc34)[C@H](c3c(Cl)cccc3Cl)N2C(=O)CN1C1CCN(Cc2c(F)cccc2F)CC1 | 79.3%
CC1OC(O[C@@H]2[C@H](O)C(CO)OC(O[C@H]3COC(O[C@H]4CC[C@]5(C)[C@H]6CC[C@]78OC[C@@]9(CC[C@](C)(C=O)C[C@H]97)C(=O)C[C@@]8(C)[C@]6(C)CC[C@H]5C4(C)C)[C@@H](O)[C@@H]3O)[C@H]2OC2OC[C@@H](O)[C@@H](O)[C@@H]2O)[C@@H](O)[C@@H](O)[C@H]1O (stereo partly drawn) | 91.9%
CC(=O)NC(C)(C)C(=O)N1CCC[C@H]1C(=O)NC(C)(C)C(=O)N[C@@H](C)C(=O)NC(C)(C)C(=O)NC(C)(C)C(=O)N[C@@H](CCC(N)=O)C(=O)NC(C)(C)C(=O)N[C@H](C(=O)NC(C)(C)C(=O)NCC(=O)N[C@@H](CC(C)C)C(=O)NC(C)(C)C(=O)N1CCC[C@H]1C(=O)N[C@H](C(=O)NC(C)(C)C(=O)NC(C)(C)C(=O)N[C@@H](CCC(N)=O)C(=O)N[C@@H](CCC(N)=O)C(=O)N[C@H](CO)Cc1ccccc1)C(C)C)C(C)C | 46.3% [4.25 µM]
CC1(C)CC[C@]2(C(=O)O)CC[C@]3(C)C(=CCC4[C@@]5(C)C[C@@H](O)[C@@H]6OC(c7cccc([N+](=O)[O-])c7)OC[C@@]6(C)C5CC[C@]43C)C2C1 (stereo partly drawn) | 58.7%
Oc1ccccc1-c1nnc(SCc2ccc(O)c3ncccc23)n1-c1ccccc1 | 15.5%
O=c1c2c(O)cccc2oc2c3c(cc(O)c12)O[C@H]1OC=C[C@@H]31 | 87.8%
O=C(CN1C(=O)S/C(=C\c2ccccc2)C1=O)Nc1ccc(C(=O)/C=C/c2cc3ccccc3nc2Cl)cc1 | 81.9%

Structure (SMILES) | growth
O=C(/C=C/c1cccc(O)c1)c1ccc(O)cc1 | 83.7%
ClC(Cl)c1nc(-c2cccs2)n2nc(-c3ccccc3)cc2n1 | 12%
CC1OC(O[C@@H]2C(O)C(CO)OC(O[C@H]3COC(O[C@H]4CC[C@]5(C)[C@H]6CC[C@]78OC[C@@]9(CC[C@](C)(C=O)C[C@H]97)[C@H](O)C[C@@]8(C)[C@]6(C)CC[C@H]5C4(C)C)[C@@H](OC4OC(CO)[C@@H](O)[C@@H](O)[C@@H]4O)[C@@H]3O)[C@H]2OC2OC[C@@H](O)[C@@H](O)[C@@H]2O)[C@@H](O)[C@@H](O)[C@H]1O (stereo partly drawn) | 27.1%
O=C(CCCCCCN1CC(=O)N2[C@@H](c3cc(F)cc(F)c3)c3[nH]c4ccccc4c3C[C@H]2C1=O)NO | 45%
N=c1c2cc(-c3ccccc3)oc2ncn1/N=C/c1ccccc1 | 96.9%
COc1cc(CNC(=O)/C=C/c2ccccc2)ccc1OCC(=O)NO | 98.2%
C=C(C)[C@@H]1CC[C@]2(COS(C)(=O)=O)CC[C@]3(C)[C@H](CC[C@@H]4[C@@]5(C)CCCNC(C)(C)[C@@H]5CC[C@]43C)[C@@H]12 | 92.1%
C#CCOc1ccc(C(Nc2cc(Cl)ccc2Cl)c2nnnn2C2CCCCC2)cc1 (stereo not drawn) | 91.3%
Oc1ccc(CSc2nnc(-c3cnccn3)n2-c2ccccc2)c2cccnc12 | 23.1%
O=C(COc1ccc(C2SCC(=O)N2c2ccccc2)cc1)c1ccccc1 (stereo not drawn) | 94.1%
c1ccc(-c2c(-c3ccccc3)[n+](Cc3ccc4ccccc4c3)c(-c3ccccc3)n2Cc2ccc3ccccc3c2)cc1 | -69.3% (active)
O=C1[C@H]2Cc3c([nH]c4ccccc34)[C@H](c3ccc(Cl)cc3)N2C(=O)CN1C1CCN(Cc2c(Cl)cccc2Cl)CC1 | 84.5%
COc1ccc(/C=C/C(=O)c2nnn(-c3ccc(Br)cc3)c2C)cc1OC | 82.7%
CCC(CC)N1C(=O)/C(=c2\sc3n(c2=O)C2C(NN=3)N(CC)C(=O)N2CC)c2ccccc21 (stereo not drawn) | 34.8%
COc1ccc(-c2nnc(SCc3ccc(O)c4ncccc34)n2-c2ccccc2)cc1 | 16.1%
C=C(C)[C@@H]1CC[C@]2(C(=O)NCCCN(CCC#N)CCC#N)CC[C@]3(C)[C@H](CC[C@@H]4[C@@]5(C)CCC(=O)C(C)(C)[C@@H]5CC[C@]43C)[C@@H]12 | 105%
O=C(COc1ccc(C2SCC(=O)N2c2ccc(F)cc2)cc1)c1ccccc1 (stereo not drawn) | 94.4%
NCCN1CCN(c2nc(-c3ccccc3)nc3nc(-c4ccccc4)oc23)CC1 | -16.4% (active)
Cc1ccc(NC(=O)c2cccc(CN3CCN(C)CC3)c2)cc1Oc1ccc(-c2[nH]nc3ncnc(N)c23)cc1 | 83.1%
